# According to the supplement of paper PMC11732987, “Enantioselective OTUD7B fragment discovery through chemoproteomics screening and high-throughput optimisation” (Communications Chemistry, 2025):
# Unmarked numbers belong to inactive results.
# Compound: ClCC(=O)N1CCCC1=O
# Assay: log2 ratio of Biotin-Ahx-Ub-VS probe labelling (fragment/DMSO); higher = less target engagement (more negative = stronger competition), active = hit call of the paper (q ≤ 0.05, log2 ratio ≤ -1)
# Settings: compound concentration: 200 uM; treatment time: 3 h
# Experimental: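 Competitive ABPP in HEK293T cell lysate. Lysates were treated with each chloroacetamide fragment at 200 µM for 3 h, then with Biotin-Ahx-Ub-VS (0.5 µM, 1 h), NeutrAvidin-enriched and analysed by diaPASEF LC-MS/MS. Protein LFQ was median-normalised; average log2 ratio is fragment/DMSO from an unpaired t-test (n=3 treated, n=44 DMSO). Hits: q ≤ 0.05, log2 ratio ≤ -1, unique peptides ≥ 2.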
# UniProt Q70EL1, sequence (Q70EL1 whole entry): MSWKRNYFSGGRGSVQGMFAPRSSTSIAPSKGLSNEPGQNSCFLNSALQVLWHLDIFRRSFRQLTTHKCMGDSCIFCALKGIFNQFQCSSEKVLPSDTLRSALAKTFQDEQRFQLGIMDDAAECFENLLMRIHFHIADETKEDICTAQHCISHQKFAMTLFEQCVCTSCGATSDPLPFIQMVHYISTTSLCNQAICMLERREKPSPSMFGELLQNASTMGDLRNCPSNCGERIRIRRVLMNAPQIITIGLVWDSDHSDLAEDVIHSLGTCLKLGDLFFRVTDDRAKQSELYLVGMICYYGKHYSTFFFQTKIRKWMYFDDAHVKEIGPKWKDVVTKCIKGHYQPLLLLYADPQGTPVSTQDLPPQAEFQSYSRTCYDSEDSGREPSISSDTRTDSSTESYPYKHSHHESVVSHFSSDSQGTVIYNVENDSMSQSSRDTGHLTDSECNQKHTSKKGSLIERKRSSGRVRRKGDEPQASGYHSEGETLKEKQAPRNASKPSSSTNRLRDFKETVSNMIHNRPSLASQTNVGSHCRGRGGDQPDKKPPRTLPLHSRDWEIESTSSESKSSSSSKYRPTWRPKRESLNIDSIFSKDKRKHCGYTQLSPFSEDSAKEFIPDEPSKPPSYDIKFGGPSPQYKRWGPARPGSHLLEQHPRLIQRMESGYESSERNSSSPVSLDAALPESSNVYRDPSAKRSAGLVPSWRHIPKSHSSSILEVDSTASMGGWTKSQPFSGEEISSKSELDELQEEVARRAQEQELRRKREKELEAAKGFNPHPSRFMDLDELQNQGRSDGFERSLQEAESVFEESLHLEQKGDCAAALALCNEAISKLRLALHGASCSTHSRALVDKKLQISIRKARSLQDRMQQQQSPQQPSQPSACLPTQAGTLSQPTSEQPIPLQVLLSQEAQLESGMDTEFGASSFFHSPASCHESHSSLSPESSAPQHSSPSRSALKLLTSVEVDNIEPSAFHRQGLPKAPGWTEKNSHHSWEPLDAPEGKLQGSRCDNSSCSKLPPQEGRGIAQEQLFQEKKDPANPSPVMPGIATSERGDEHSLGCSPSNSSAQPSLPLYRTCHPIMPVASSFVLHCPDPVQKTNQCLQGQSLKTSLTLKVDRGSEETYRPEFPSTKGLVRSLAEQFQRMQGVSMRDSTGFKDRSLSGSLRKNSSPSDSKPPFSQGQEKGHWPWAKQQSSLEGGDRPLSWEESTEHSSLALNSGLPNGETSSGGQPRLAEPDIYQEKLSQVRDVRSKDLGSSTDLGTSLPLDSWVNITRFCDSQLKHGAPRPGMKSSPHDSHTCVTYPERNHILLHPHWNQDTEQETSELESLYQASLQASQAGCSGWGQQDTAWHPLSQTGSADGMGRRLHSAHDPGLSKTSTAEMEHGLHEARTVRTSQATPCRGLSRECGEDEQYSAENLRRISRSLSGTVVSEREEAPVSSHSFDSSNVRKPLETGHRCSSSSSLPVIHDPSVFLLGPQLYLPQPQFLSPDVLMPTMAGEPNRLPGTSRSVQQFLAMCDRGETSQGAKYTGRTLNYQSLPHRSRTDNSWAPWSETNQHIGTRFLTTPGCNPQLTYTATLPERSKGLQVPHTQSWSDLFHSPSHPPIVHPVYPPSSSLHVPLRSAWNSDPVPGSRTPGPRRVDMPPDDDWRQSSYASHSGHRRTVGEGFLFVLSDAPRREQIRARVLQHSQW
# UniProt Q5VVQ6, sequence (Q5VVQ6 whole entry): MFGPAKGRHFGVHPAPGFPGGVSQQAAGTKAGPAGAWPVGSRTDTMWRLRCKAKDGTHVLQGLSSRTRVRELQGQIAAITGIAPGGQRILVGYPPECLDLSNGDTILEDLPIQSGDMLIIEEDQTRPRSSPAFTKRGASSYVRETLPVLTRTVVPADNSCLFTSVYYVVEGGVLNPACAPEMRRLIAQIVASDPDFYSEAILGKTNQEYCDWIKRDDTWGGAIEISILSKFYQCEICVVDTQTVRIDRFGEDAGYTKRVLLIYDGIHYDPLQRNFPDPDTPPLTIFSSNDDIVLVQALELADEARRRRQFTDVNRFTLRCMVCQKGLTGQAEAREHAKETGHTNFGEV
# UniProt Q93009, sequence (Q93009 whole entry, looked up): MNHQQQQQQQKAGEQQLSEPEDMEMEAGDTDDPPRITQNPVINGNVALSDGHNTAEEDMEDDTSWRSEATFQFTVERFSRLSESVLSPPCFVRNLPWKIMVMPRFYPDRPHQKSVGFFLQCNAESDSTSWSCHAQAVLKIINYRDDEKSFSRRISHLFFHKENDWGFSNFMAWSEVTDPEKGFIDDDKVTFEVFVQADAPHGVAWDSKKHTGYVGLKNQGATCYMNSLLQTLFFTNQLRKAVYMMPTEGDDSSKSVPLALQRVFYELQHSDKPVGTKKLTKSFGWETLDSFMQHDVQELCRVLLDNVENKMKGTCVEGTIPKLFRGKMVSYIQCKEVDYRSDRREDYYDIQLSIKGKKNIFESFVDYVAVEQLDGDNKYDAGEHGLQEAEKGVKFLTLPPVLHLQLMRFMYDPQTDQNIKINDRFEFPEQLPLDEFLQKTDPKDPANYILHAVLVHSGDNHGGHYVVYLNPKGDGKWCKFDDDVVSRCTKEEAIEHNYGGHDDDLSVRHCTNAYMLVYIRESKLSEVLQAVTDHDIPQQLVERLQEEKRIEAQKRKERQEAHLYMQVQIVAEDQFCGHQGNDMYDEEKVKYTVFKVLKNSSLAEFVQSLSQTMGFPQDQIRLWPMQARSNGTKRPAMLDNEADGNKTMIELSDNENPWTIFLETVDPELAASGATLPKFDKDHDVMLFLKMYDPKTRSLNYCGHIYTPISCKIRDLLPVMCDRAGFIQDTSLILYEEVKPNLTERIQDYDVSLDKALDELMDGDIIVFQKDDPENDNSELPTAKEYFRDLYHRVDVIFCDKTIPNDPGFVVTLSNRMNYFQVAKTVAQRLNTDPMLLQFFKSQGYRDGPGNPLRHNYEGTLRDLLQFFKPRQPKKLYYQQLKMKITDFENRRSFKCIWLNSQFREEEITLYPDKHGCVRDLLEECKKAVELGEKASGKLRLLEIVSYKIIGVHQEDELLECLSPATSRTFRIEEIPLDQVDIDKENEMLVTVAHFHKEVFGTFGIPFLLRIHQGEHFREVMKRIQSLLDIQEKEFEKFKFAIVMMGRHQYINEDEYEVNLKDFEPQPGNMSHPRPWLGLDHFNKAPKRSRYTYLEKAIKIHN
# UniProt P51784, sequence (P51784 whole entry): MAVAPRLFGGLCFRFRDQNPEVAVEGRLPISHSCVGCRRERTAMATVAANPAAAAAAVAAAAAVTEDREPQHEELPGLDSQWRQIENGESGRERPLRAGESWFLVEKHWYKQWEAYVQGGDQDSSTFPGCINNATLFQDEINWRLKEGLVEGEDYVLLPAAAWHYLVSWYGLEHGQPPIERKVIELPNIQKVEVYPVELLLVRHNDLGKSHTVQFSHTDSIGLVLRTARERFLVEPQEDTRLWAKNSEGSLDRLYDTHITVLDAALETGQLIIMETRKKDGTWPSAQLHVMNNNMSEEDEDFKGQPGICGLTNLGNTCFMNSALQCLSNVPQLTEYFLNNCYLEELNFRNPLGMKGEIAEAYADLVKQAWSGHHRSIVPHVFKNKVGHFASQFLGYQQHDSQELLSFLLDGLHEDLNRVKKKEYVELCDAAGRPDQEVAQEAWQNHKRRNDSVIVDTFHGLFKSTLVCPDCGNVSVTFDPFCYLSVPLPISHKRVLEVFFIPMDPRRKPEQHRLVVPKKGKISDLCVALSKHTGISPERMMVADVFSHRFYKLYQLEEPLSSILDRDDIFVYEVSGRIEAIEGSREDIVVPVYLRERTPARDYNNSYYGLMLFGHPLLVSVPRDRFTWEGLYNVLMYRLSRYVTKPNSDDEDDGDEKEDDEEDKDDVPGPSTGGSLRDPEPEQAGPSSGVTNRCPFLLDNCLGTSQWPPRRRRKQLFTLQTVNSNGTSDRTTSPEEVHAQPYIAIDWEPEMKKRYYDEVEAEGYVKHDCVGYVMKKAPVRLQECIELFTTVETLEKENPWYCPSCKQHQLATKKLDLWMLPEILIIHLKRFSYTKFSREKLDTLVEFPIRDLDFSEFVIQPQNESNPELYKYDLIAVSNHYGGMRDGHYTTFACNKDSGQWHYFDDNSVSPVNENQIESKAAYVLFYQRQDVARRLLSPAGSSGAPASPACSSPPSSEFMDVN
# UniProt P45974, sequence (P45974 whole entry): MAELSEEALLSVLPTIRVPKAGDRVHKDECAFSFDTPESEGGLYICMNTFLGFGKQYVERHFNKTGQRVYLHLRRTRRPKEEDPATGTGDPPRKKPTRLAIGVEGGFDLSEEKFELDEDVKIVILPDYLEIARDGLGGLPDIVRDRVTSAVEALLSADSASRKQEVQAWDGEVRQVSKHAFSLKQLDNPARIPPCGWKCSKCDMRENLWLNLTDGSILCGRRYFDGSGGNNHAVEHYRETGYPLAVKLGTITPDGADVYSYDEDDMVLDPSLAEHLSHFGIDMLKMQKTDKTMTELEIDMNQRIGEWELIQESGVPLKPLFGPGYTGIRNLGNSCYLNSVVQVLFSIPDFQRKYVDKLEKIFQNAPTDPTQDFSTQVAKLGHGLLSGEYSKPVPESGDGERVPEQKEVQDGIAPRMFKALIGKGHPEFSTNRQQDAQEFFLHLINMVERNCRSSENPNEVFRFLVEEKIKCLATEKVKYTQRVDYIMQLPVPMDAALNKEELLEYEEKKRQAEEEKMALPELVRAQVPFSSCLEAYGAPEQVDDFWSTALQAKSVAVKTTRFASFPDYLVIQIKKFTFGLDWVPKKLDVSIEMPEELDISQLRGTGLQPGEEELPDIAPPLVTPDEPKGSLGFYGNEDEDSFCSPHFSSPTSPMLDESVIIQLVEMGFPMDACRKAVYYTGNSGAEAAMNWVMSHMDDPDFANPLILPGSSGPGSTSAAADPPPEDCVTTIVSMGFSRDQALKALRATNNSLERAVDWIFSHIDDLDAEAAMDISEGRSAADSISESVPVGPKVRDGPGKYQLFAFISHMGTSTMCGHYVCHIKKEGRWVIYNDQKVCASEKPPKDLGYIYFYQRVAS
row,Target,log2 ratio of Biotin-Ahx-Ub-VS probe labelling
1,USP54 (UniProt Q70EL1),-0.396
2,UCHL1 (UniProt P09936),-0.746
3,USP5 (UniProt P45974),-0.246
4,USP34 (UniProt Q70CQ2),-0.582
5,OTUB1 (UniProt Q96FW1),-0.0612
6,UniProt Q9UGI0,-0.149
7,USP22 (UniProt Q9UPT9),-0.616
8,UniProt Q5T2D3,-0.924
9,UniProt O00507,-0.733
10,UniProt P51784,-0.126
11,USP24 (UniProt Q9UPU5),-0.396
12,UCHL3 (UniProt P15374),0.027
13,USP15 (UniProt Q9Y4E8),-0.378
14,ATXN3 (UniProt P54252),-0.301
15,USP9X (UniProt Q93008),-0.16
16,PRPF8 (UniProt Q6P2Q9),0.106
17,USP14 (UniProt P54578),-0.184
18,BAP1 (UniProt Q92560),-0.142
19,USP8 (UniProt P40818),-0.417
20,USP42 (UniProt Q9H9J4),-0.218

row,Target,log2 ratio of Biotin-Ahx-Ub-VS probe labelling
1,VCPIP1 (UniProt Q96JH7),-0.53
2,USP46 (UniProt P62068),-0.141
3,UniProt Q8TE49,-0.249
4,FAM105A (UniProt Q9NUU6),-0.739
5,USP19 (UniProt O94966),-0.376
6,USP39 (UniProt Q53GS9),0.0278
7,OTUD6B (UniProt Q8N6M0),-0.48
8,USP36 (UniProt Q9P275),-0.0906
9,OTUD4 (UniProt Q01804),-0.294
10,COPS5 (UniProt Q92905),0.159
11,USP28 (UniProt Q96RU2),-0.413
12,USP7 (UniProt Q93009),-0.135
13,UniProt Q9P2H5,-0.151
14,YOD1 (UniProt Q5VVQ6),-0.311
15,OTUD5 (UniProt Q96G74),-0.377
16,USP47 (UniProt Q96K76),-0.175
17,ALG13 (UniProt Q9NP73),0.188
18,USP16 (UniProt Q9Y5T5),-0.298
19,UniProt O00487,0.00332
20,PSMD7 (UniProt P51665),-0.274
